Results from PubChem BioAssay.
Active and inactive are the calls of the source.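 The calls were made as follows, unless noted: active = z-score of at least 1.8 in each of two replicates, scored against plate mean and spread of sample wells; inactive = the rest.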

Assays:
[1] = survival rescue of mitochondrial mutant cells in low glucose, primary screen, MELAS cybrids, Rieske KO mouse fibroblasts, CellTiter-Glo (AID 1508586;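 active = mean z-score across replicates of 1.96 or higher in either the MELAS or the Rieske mutant cell line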;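 also: test concentration not given here; z relative to plate mean and SD of compound and empty wells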)
[2] = viability rescue of complex I mutant cybrids, primary screen, cell-based, galactose medium, ATP luminescence (AID 1645843); conditions: complex I mutant cybrid cells, 72 h, stronger effect = higher value;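 also: positive z means more ATP and so rescue of galactose-driven cybrid death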
[3] = MELAS cybrid survival, CellTiter-Glo 48 h, stronger effect = higher value
[4] = Rieske KO mouse fibroblast survival, CellTiter-Glo 72 h

| Structure (SMILES) | z-score [1, 3] | z-score [1, 4] | z-score [2] |
| --- | --- | --- | --- |
| Cc1ccn2cc(C(=O)N3CCc4c(cc(-c5ccc(OC(F)(F)F)cc5)c(=O)n4C)C3)nc2c1 | -0.191 (inactive) | -0.543 | 1.4 (inactive) |
| CN(C)c1ccc(/C=C/CN2CC(=O)N(CCCN3CCCC3=O)CC(O)C2)cc1 (centres undefined) | -0.11 (inactive) | -0.286 | 0.35 (inactive) |
| C=CCn1nc(C(=O)N2CCSCC2)c2c1CCC(N1CCOc3ccc(Cl)cc3C1)C2 (centres undefined) | -0.526 (inactive) | -0.713 | 0.51 (inactive) |
| COc1ccccc1C(=O)N1CCN2C(=O)[C@H](CCCCN)NC(=O)[C@H]2C1 | 0.643 (inactive) | -0.574 | -0.735 (inactive) |
| O=C(NCc1cccc(F)c1)N[C@H]1C[C@H]2C(=O)N[C@@H](COCc3ccccc3)C(=O)N2C1 | 0.777 (inactive) | -0.345 | -0.285 (inactive) |
| CCOC(=O)c1nn(Cc2ccc(OC)cc2)c2c1CN(C(=O)CSc1ncccn1)CC2 | -0.668 (inactive) | -0.456 | 0.665 (inactive) |
| NCCCC[C@@H]1NC(=O)[C@@H]2C[C@H](NCc3nc(-c4ccccc4)cs3)CN2C1=O | -0.0314 (inactive) | 0.0831 | -0.77 (inactive) |
| CCn1nc(C(=O)N2CCCCC2)c2c1CCC(NCc1ccc3c(c1)OCO3)C2 (centres undefined) | -0.251 (inactive) | 0.426 | -1.14 (inactive) |
| Cn1nc(C(=O)NCc2cccnc2)c2c1CCN(Cc1ccc3c(c1)Cc1ccccc1-3)C2 | -0.134 (inactive) | -0.0827 | 0.125 (inactive) |
| O=C(N[C@H]1C[C@H]2C(=O)N3CCC[C@H]3C(=O)N2C1)c1cccnc1Oc1ccc(Cl)cc1 | -0.353 (inactive) | -0.898 | -0.34 (inactive) |
| CCc1nc(CNc2cc(C(=O)Nc3ccc4c(c3)CCC4)cc(S(=O)(=O)NC)c2)c(C)[nH]1 | -0.12 (inactive) | -0.343 | 0.065 (inactive) |
| CC(C)Cn1nc(C(=O)N2CCOCC2)c2c1CCC(NCc1ccc(F)cc1)C2 (centres undefined) | 0.123 (inactive) | -0.12 | 0.625 (inactive) |
| COc1ccc(-c2[nH]ncc2CN2CCC3(CC2)C(=O)N(C(C)C)C(=O)N3CCC(C)C)cc1 | 0.0083 (inactive) | -0.0351 | 0.975 (inactive) |
| COC(=O)CCN1CC(OCc2ccncc2)CN(C(=O)c2csc(SC)n2)CC1=O (centres undefined) | -0.62 (inactive) | -0.661 | 0.42 (inactive) |
| CCN(CC)C(=O)c1cc(-c2ccc(C)s2)cc(S(=O)(=O)N2CCOCC2)c1 | -0.0477 (inactive) | 0.74 | -0.44 (inactive) |
| COCCn1c(C(=O)OC)c(NC(=O)c2ccco2)c2cc(NC3CCc4ccccc4C3)cnc21 (centres undefined) | 9.06 (active) | -2 | -1.68 (inactive) |
| Cc1ccc(S(=O)(=O)N2CCN3C(=O)[C@H](Cc4ccc(Cl)cc4)NC(=O)[C@H]3C2)cc1 | 1.43 (inactive) | -0.392 | -0.845 (inactive) |
| CN(C)c1cccc(NC(=O)c2cc(NCc3cnn(C)c3)cc(S(=O)(=O)N3CCCC3)c2)c1 | -0.28 (inactive) | -0.862 | 0.265 (inactive) |
| CC(C)CCN1C(=O)N(CC(N)=O)C(=O)C12CCN(Cc1nc3ccccc3s1)CC2 | -0.288 (inactive) | -0.574 | 0.225 (inactive) |
| CC(C)CNC(=O)[C@H]1CNC[C@@H](CN2CCOCC2)C1 | 0.0168 (inactive) | 0.121 | -0.045 (inactive) |
| Cc1ccc(Cl)cc1NC(=O)N[C@H]1C[C@H]2C(=O)N[C@H](C(C)C)C(=O)N2C1 | -0.17 (inactive) | 0.0408 | -0.745 (inactive) |
| Cc1ncc(CNc2cc(C(=O)Nc3cccc(N(C)C)c3)cc(S(=O)(=O)N3CCCC3)c2)[nH]1 | -0.563 (inactive) | -0.237 | 0.295 (inactive) |
| O=C1CCCc2occ(C(=O)N3CC(=O)N(Cc4ccccc4)CC(OCc4ccccn4)C3)c21 (centres undefined) | -0.412 (inactive) | -0.733 | 2.83 (inactive) |
| Cc1nc2ccccc2nc1CN1CC(=O)N(C2CCCCC2)CC(OCc2cccnc2)C1 (centres undefined) | -0.279 | 6.23 | -1.6 (inactive) |
| CCc1ccc(CNc2cnc3c(c2)c(NC(=O)c2cccnc2)c(C(=O)OC)n3CC(C)C)o1 | 3.75 (active) | 4.55 | -1.67 (inactive) |
| Cc1ccc(-c2cc(C(=O)N(C)CCc3cnn(C)c3)cc(S(=O)(=O)N3CCOCC3)c2)s1 | -0.0954 (inactive) | -0.0313 | 0.925 (inactive) |
| Cn1c2c(cc(Cc3ccccc3F)c1=O)CN(C(=O)c1ccc(C#CC(C)(C)O)o1)CC2 | -0.447 (inactive) | 0.668 | -0.48 (inactive) |

| Structure (SMILES) | z-score [1, 3] | z-score [1, 4] | z-score [2] |
| --- | --- | --- | --- |
| CC(C)CN1CC(OCc2cccc(F)c2)CN(C(=O)c2cccc(N3CCNC3=O)c2)CC1=O (centres undefined) | -0.284 (inactive) | -0.354 | 0.795 (inactive) |
| CCOC(=O)c1nn(CCC(F)(F)F)c2c1CN(C(=O)c1ccco1)CC2 | -0.696 (inactive) | -0.531 | -0.32 (inactive) |
| COCCn1c(C(=O)OC)c(NC(=O)Cc2ccccc2)c2cc(NC(C)CCO)cnc21 (centres undefined) | -0.113 (inactive) | 0.262 | -0.97 (inactive) |
| COc1cccc(C(=O)N2CCN3C(=O)[C@H](C(C)C)NC(=O)[C@H]3C2)c1 | -0.0303 (inactive) | -0.513 | 0.605 (inactive) |
| CC(C)CN1C[C@@H](CN2CCOCC2)C[C@@H](C(=O)N2CCCC2)C1 | -0.0982 (inactive) | -0.607 | -0.485 (inactive) |
| COc1cc(CN2CCc3c(cc(-c4cccc(F)c4)c(=O)n3CCn3ccc(C)n3)C2)ccc1O | 0.37 (inactive) | 0.944 | -0.15 (inactive) |
| CCN1C(=O)N(Cc2cccc(OC)c2)C(=O)C12CCN(CC1CC=CCC1)CC2 (centres undefined) | -0.681 (inactive) | -0.854 | -0.435 (inactive) |
| CC(C)Cn1nc(C(=O)NCc2cccnc2)c2c1CCN(C(=O)c1scc3c1OCCO3)C2 | -0.675 | 5.2 | -1.46 (inactive) |
| Cc1[nH]cnc1CNc1cc(C(=O)Nc2cccc(N(C)C)c2)cc(S(=O)(=O)N2CCCC2)c1 | -0.329 (inactive) | -0.954 | 0.055 (inactive) |
| O=C(C1COc2ccccc2C1)N1CC(=O)N(C2CCCCC2)CC(OCc2ccccn2)C1 (centres undefined) | 0.04 (inactive) | -1.17 | 2.08 (inactive) |
| CNS(=O)(=O)c1cc(NCc2cnc(C)[nH]2)cc(C(=O)Nc2ccc3c(c2)CCC3)c1 | -0.00503 (inactive) | -0.751 | 0.02 (inactive) |
| Cn1nc(C(=O)N2CCCCC2)c2c1CCC(NCC1(c3ccccc3)CCOCC1)C2 (centres undefined) | 0.135 (inactive) | 0.153 | -0.59 (inactive) |
| COC(=O)c1c(NC(=O)c2ccoc2)c2cc(NC3CCSCC3)cnc2n1CC(C)C | -0.463 (inactive) | -0.31 | 0.98 (inactive) |
| Cc1ccccc1CN[C@H]1C[C@H]2C(=O)N[C@@H]([C@@H](C)O)C(=O)N2C1 | 0.0812 (inactive) | -0.372 | 0.715 (inactive) |
| COC(=O)CCN1CC(OCc2cccc(OC)c2)CN(C(=O)CCc2cccs2)CC1=O (centres undefined) | -0.467 (inactive) | -0.256 | 0.52 (inactive) |
| Cc1noc(C)c1CC(=O)N1CCc2c(c(C(=O)N3CCOCC3)nn2CCCc2ccccc2)C1 | 0.975 (inactive) | -0.571 | -0.895 (inactive) |
| CC(C)C[C@@H]1NC(=O)[C@H]2CN(S(=O)(=O)c3cccc4ccccc34)CCN2C1=O | -0.496 (inactive) | -0.159 | -0.92 (inactive) |
| C=CCn1nc(C(=O)N2CCCC2)c2c1CCC(NCc1ccccc1OC(F)(F)F)C2 (centres undefined) | 0.124 (inactive) | 0.327 | -0.3 (inactive) |
| Cc1cc(-c2cc3c(n(C)c2=O)CCN(Cc2c(C)nc4sccn24)C3)ccc1F | -0.189 (inactive) | 0.11 | 0.27 (inactive) |
| CN(Cc1ccco1)C(=O)c1nn(C)c2c1CC(N1CCOc3ccc(Cl)cc3C1)CC2 (centres undefined) | -0.11 (inactive) | 0.109 | -0.61 (inactive) |
| COCC(=O)Nc1c(C(=O)OC)n(C)c2ncc(NCc3cnn(C)c3C)cc12 | -0.241 (inactive) | -0.209 | -0.64 (inactive) |
| CC(C)N1CC(OCc2ccc(F)cc2)CN(C(=O)c2ccc(C#CC(C)(C)O)o2)CC1=O (centres undefined) | -0.3 (inactive) | -0.177 | 0.06 (inactive) |
| O=C([C@@H]1C[C@H](CN2CCOCC2)CN(Cc2ccccc2)C1)N1CCCC1 | 0.0951 (inactive) | -0.211 | -0.6 (inactive) |
| CCCCNC(=O)[C@@H]1C[C@H](CN2CCOCC2)CN(Cc2ccc(O)cc2)C1 | 1.06 (inactive) | -0.315 | 0.115 (inactive) |
| CC(C)CCN1C(=O)N(C(C)C)C(=O)C12CCN(Cc1ccc(CN3CCCCC3)s1)CC2 | -0.0425 (inactive) | -0.0124 | 1.27 (inactive) |
| COCC(=O)Nc1c(C(=O)OC)n(CCC(C)C)c2ncc(NC(C)CCn3cccn3)cc12 (centres undefined) | 0.765 | 4.41 | -0.21 (inactive) |
